Measurements reported in PubChem BioAssay AID1159580 (chemical genetic matrix, 2015).
About 2,000 (36%) of roughly 5,500 compounds were called active. About 18% were inconclusive and are not listed. Cut-off read from the data, not from the text of the source: active = normalized growth mostly below about 0.91 (no sharp cut-off); inconclusive = no clear call, values can overlap the other calls; inactive = mostly above about 0.92. The list shows a part of the results.

Assay: chemical genetic growth profiling, strain panel (AID 1159580);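 note: tested at 20 µM; growth read once vehicle control cultures reached saturation at 30 °C; 1 = growth at the plate median or of vehicle wells; lower values mean less growth of the strain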
Details: growth OD

Measured: normalized growth

ClC1=C(Cl)C2(Cl)C3C(Cl)C=CC3C1(Cl)C2(Cl)Cl (configuration not stated)
active: S. cerevisiae deletion strains, locus YNL307C, strain MCK1, active compounds read low 0.885
inactive: S. cerevisiae deletion strains, locus YJR075W, strain HOC1, active compounds read low 1 | S. cerevisiae deletion strains, locus YKL009W, strain mrt4, active compounds read low 0.957 | S. cerevisiae deletion strains, locus YKL068W, active compounds read low 1 | S. cerevisiae deletion strains, locus YKL085W, strain MDH1 (second series), active compounds read low 0.996 | S. cerevisiae deletion strains, locus YKL085W, strain MDH1, active compounds read low 0.996 | S. cerevisiae deletion strains, locus YKL160W, strain elf1, active compounds read low 0.993 | S. cerevisiae deletion strains, locus YKL190W, strain CNB1, active compounds read low 0.989 | S. cerevisiae deletion strains, locus YKR001C, strain vps1, active compounds read low 0.965 | S. cerevisiae deletion strains, locus YKR026C, strain gcn3, active compounds read low 1.01 | S. cerevisiae deletion strains, locus YKR091W, strain srl3, active compounds read low 1.01 | S. cerevisiae deletion strains, locus YLL001W, strain dnm1, active compounds read low 1 | S. cerevisiae deletion strains, locus YLL026W, active compounds read low 1.01 | S. cerevisiae deletion strains, locus YLL041C, strain sdh2, active compounds read low 1.01 | S. cerevisiae deletion strains, locus YLR027C, strain aat2, active compounds read low 0.97 | S. cerevisiae deletion strains, locus YLR039C, strain RIC1, active compounds read low 1 | S. cerevisiae deletion strains, locus YLR058C, strain SHM2, active compounds read low 0.986 | S. cerevisiae deletion strains, locus YLR102C, strain apc9, active compounds read low 0.981 | S. cerevisiae deletion strains, locus YLR113W, strain HOG1, active compounds read low 0.938 | S. cerevisiae deletion strains, locus YLR221C, strain rsa3, active compounds read low 0.971 | S. cerevisiae deletion strains, locus YLR258W, strain gsy2, active compounds read low 0.988 | S. cerevisiae deletion strains, locus YLR262C, strain YPT6 (second series), active compounds read low 0.933 | S. cerevisiae deletion strains, locus YLR262C, strain YPT6, active compounds read low 1.01 | S. cerevisiae deletion strains, locus YLR268W, strain sec22, active compounds read low 0.985 | S. cerevisiae deletion strains, locus YLR320W, strain mms22, active compounds read low 0.965 | S. cerevisiae deletion strains, locus YLR330W, strain CHS5, active compounds read low 0.998 | S. cerevisiae deletion strains, locus YLR342W, strain FKS1 (second series), active compounds read low 0.948 | S. cerevisiae deletion strains, locus YLR342W, strain FKS1, active compounds read low 1.01 | S. cerevisiae deletion strains, locus YLR357W, strain rsc2, active compounds read low 1 | S. cerevisiae deletion strains, locus YLR370C, strain arc18, active compounds read low 0.999 | S. cerevisiae deletion strains, locus YLR371W, strain rom2, active compounds read low 0.973 | S. cerevisiae deletion strains, locus YLR384C, strain iki3, active compounds read low 1.01 | S. cerevisiae deletion strains, locus YLR418C, strain cdc73, active compounds read low 0.977 | S. cerevisiae deletion strains, locus YML016C, strain PPZ1, active compounds read low 0.992 | S. cerevisiae deletion strains, locus YML032C, strain rad52, active compounds read low 0.968 | S. cerevisiae deletion strains, locus YML120C, strain ndi1, active compounds read low 1 | S. cerevisiae deletion strains, locus YML124C, strain tub3, active compounds read low 0.978 | S. cerevisiae deletion strains, locus YMR058W, strain fet3, active compounds read low 0.998 | S. cerevisiae deletion strains, locus YMR078C, strain ctf18, active compounds read low 0.959 | S. cerevisiae deletion strains, locus YMR125W, strain sto1, active compounds read low 1.01 | S. cerevisiae deletion strains, locus YMR129W, active compounds read low 1.01 | S. cerevisiae deletion strains, locus YMR205C, strain PFK2, active compounds read low 0.947 | S. cerevisiae deletion strains, locus YMR223W, strain ubp8, active compounds read low 0.95 | S. cerevisiae deletion strains, locus YMR231W, strain pep5, active compounds read low 0.987 | S. cerevisiae deletion strains, locus YMR263W, strain SAP30, active compounds read low 0.999 | S. cerevisiae deletion strains, locus YMR307W, strain GAS1, active compounds read low 1.06 | S. cerevisiae deletion strains, locus YNL067W, strain RPL9B, active compounds read low 1 | S. cerevisiae deletion strains, locus YNL071W, strain lat1, active compounds read low 1.02 | S. cerevisiae deletion strains, locus YNL128W, strain TEP1, active compounds read low 0.987 | S. cerevisiae deletion strains, locus YNL153C, strain GIM3, active compounds read low 0.989 | S. cerevisiae deletion strains, locus YNL183C, strain NPR1, active compounds read low 0.962 | S. cerevisiae deletion strains, locus YNL209W, strain ssb2, active compounds read low 0.997 | S. cerevisiae deletion strains, locus YNL233W, strain BNI4, active compounds read low 0.978 | S. cerevisiae deletion strains, locus YNL248C, strain rpa49, active compounds read low 0.996 | S. cerevisiae deletion strains, locus YNL250W, strain rad50, active compounds read low 0.99 | S. cerevisiae deletion strains, locus YNL271C, strain bni1, active compounds read low 0.984 | S. cerevisiae deletion strains, locus YNL298W, strain CLA4, active compounds read low 0.977 | S. cerevisiae deletion strains, locus YNL322C, strain KRE1 (second series), active compounds read low 0.982 | S. cerevisiae deletion strains, locus YNL322C, strain KRE1, active compounds read low 1 | S. cerevisiae deletion strains, locus YNR049C, strain mso1, active compounds read low 1 | S. cerevisiae deletion strains, locus YNR052C, strain pop2, active compounds read low 0.964 | S. cerevisiae deletion strains, locus YOL006C, strain TOP1, active compounds read low 0.97 | S. cerevisiae deletion strains, locus YOL012C, strain htz1 0.908 | S. cerevisiae deletion strains, locus YOL147C, strain pex11, active compounds read low 0.989 | S. cerevisiae deletion strains, locus YOR001W, strain rrp6, active compounds read low 1.01 | S. cerevisiae deletion strains, locus YOR061W, strain CKA2, active compounds read low 0.993 | S. cerevisiae deletion strains, locus YOR069W, strain VPS5, active compounds read low 0.982 | S. cerevisiae deletion strains, locus YOR070C, strain gyp1, active compounds read low 1.01 | S. cerevisiae deletion strains, locus YOR080W, strain dia2, active compounds read low 0.995 | S. cerevisiae deletion strains, locus YOR083W, strain WHI5, active compounds read low 0.974 | S. cerevisiae deletion strains, locus YOR106W, strain vam3, active compounds read low 0.942 | S. cerevisiae deletion strains, locus YOR136W, strain idh2, active compounds read low 0.963 | S. cerevisiae deletion strains, locus YOR144C, strain elg1, active compounds read low 0.977 | S. cerevisiae deletion strains, locus YOR184W, strain ser1, active compounds read low 0.886 | S. cerevisiae deletion strains, locus YOR231W, strain MKK1, active compounds read low 1.02 | S. cerevisiae deletion strains, locus YOR265W, strain rbl2, active compounds read low 1.01 | S. cerevisiae deletion strains, locus YOR270C, strain vph1, active compounds read low 0.82 | S. cerevisiae deletion strains, locus YOR290C, strain snf2, active compounds read low 0.939 | S. cerevisiae deletion strains, locus YOR316C, strain cot1, active compounds read low 0.985 | S. cerevisiae deletion strains, locus YPL051W, strain arl3, active compounds read low 0.996 | S. cerevisiae deletion strains, locus YPL055C, strain LGE1, active compounds read low 1 | S. cerevisiae deletion strains, locus YPL078C, strain atp4, active compounds read low 1 | S. cerevisiae deletion strains, locus YPL106C, strain sse1, active compounds read low 0.963 | S. cerevisiae deletion strains, locus YPL240C, strain hsp82, active compounds read low 0.999 | S. cerevisiae deletion strains, locus YPL241C, strain CIN2, active compounds read low 0.993 | S. cerevisiae deletion strains, locus YPL256C, strain CLN2, active compounds read low 1.02 | S. cerevisiae deletion strains, locus YPR119W, strain clb2, active compounds read low 0.987 | S. cerevisiae deletion strains, locus YPR141C, strain kar3, active compounds read low 0.982 | S. cerevisiae deletion strains, locus YPR163C, strain tif3, active compounds read low 0.981 | S. cerevisiae deletion strains, locus YPR167C, strain met16, active compounds read low 0.976 | S. cerevisiae deletion strains, strain wtn01, active compounds read low 0.97 | S. cerevisiae strains, strain wild type, active compounds read low 1
